Structures are written as SMILES. Results filed as inconclusive are left out. Activity calls are given as the source filed them.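 The calls were made as follows, unless noted: active = inhibition above 54%, about 3 SD of non-fluorescent compounds; inactive = the rest.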

Assay [1] is described as follows: yeast TOR pathway RPL19A-GFP modulators, primary screen, cell-based, S. cerevisiae, multiplex flow cytometry (AID 1862; in the data active = percent of DMSO control GFP below about 86%;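 also: lower values mimic rapamycin by blocking the RPL19A rise seen in DMSO cells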). As to conditions: S. cerevisiae RPL19A-GFP strain, flow cytometry fluorescence, 3 h; at 10 µM; stronger effect = lower value.
Assay [2] in a line: modulators of MEP2-GFP levels in yeast, primary screen, S. cerevisiae, multiplex flow cytometry (AID 1867;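 active = GFP response, as percent of the DMSO control, above the screen-wide mean plus 3 SD, about 139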;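 also: median GFP channel fluorescence of barcode-gated MEP2-GFP cells measured by flow cytometry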). As to conditions: S. cerevisiae MEP2-GFP strain, 3 h, at 10 µM, stronger effect = higher value, 100% means same as DMSO wells. (A flow cytometer gives signals particle by particle.)
Assay [3] in a line: modulators of CIT2-GFP expression in yeast, primary screen, S. cerevisiae, GFP fusion, multiplex flow cytometry (AID 1870;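 active = percent response above a set limit, the screen-wide mean plus 3 SD, cut at about 130% in these data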;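 also: barcoded CIT2-GFP strain pooled with four other GFP strains with rapamycin as positive control; median GFP fluorescence per well over plate mean of DMSO wells so 100% = DMSO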). As to conditions: 3 h, at 10 µM, stronger effect = higher value.
The nature of assay [4]: modulators of LAP4-GFP expression in yeast, primary screen, S. cerevisiae, multiplex flow cytometry (AID 1873;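 active = GFP signal, as percent of the solvent control, above the screen mean plus 3 SD, about 149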). Conditions: 3 h, at 10 µM, stronger effect = higher value.
Assay [5] in a line: modulators of AGP1-GFP expression in yeast TOR pathway, primary screen, cell-based, multiplex flow cytometry, S. cerevisiae (AID 1887;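 active = GFP signal above the screen-wide mean plus 3 SD, that is over about 124.5% of the solvent control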;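 also: AGP1-GFP fusion strain of S. cerevisiae within a five-strain barcoded multiplex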). As to conditions: 3 h, at 10 µM, stronger effect = higher value.
A short description of assay [6]: inhibitors of CD8+ T cell-vesicle binding, pilot screen, LFA-1/ICAM-1 modulator project, MLPCN validation set, flow cytometry (AID 2523;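 active = response below a set limit, under 55% cells CD8-positive and vesicle-bound, and CD8 cells' 90th-percentile brightness under 279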;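 as to vesicle binding response: mean PE anti-B7-1 fluorescence of CD8+ cells relative to row control; 100% = QL9-loaded vesicles with DMSO vehicle in the same plate row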). Conditions: 2C mouse CD8+ T cells, at 7 µM, stronger effect = lower value; double positive events: measured here: CD8+/vesicle+ event percentage.
Assay [7] deals with Integrin beta-1 (Homo sapiens) + Integrin alpha-4 (Homo sapiens) (UniProt P13612+P05556). Kind of assay: inhibition of HUTS-21 binding to VLA-4, pilot screen, VLA-4 allosteric modulator project, U937 cells, HUTS-21 mAb, flow cytometry, validation set (AID 2674;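 active = inhibition above 50%, about 3 SD of the validation set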;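 also: antibody binding induced by the VLA-4 ligand LDV present at three times its Kd; 0% = LDV ligand with antibody and no compound and 100% = antibody without LDV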). As to conditions: HUTS-21 LIBS mAb binding, at 6.7 µM, stronger effect = higher value, binding induced by LDV ligand.
Chain of Integrin beta-1 (Homo sapiens) + Integrin alpha-4 (Homo sapiens) (P05556 whole entry, looked up): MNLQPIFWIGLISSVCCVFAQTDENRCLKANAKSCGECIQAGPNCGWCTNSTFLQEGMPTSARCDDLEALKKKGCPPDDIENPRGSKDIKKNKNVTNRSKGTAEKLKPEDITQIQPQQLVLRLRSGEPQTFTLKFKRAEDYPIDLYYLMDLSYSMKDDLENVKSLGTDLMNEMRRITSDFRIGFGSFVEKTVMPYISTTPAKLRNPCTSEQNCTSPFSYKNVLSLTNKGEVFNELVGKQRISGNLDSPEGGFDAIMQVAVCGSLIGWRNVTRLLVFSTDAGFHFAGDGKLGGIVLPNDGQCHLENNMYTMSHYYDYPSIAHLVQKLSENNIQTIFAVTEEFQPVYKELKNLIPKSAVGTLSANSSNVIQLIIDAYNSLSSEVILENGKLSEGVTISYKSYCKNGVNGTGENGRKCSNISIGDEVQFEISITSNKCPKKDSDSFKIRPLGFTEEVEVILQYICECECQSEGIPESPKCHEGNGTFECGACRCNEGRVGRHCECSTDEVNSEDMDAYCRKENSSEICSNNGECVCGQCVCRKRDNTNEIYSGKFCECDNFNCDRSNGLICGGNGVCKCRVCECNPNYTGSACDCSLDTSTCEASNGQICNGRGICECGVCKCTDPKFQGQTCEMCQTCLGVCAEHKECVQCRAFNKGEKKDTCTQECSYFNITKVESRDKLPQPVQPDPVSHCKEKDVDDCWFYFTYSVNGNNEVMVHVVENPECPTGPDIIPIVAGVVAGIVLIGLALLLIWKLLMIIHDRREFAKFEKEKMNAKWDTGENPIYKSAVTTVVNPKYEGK
Chain of Integrin beta-1 (Homo sapiens) + Integrin alpha-4 (Homo sapiens) (P13612 whole entry, looked up): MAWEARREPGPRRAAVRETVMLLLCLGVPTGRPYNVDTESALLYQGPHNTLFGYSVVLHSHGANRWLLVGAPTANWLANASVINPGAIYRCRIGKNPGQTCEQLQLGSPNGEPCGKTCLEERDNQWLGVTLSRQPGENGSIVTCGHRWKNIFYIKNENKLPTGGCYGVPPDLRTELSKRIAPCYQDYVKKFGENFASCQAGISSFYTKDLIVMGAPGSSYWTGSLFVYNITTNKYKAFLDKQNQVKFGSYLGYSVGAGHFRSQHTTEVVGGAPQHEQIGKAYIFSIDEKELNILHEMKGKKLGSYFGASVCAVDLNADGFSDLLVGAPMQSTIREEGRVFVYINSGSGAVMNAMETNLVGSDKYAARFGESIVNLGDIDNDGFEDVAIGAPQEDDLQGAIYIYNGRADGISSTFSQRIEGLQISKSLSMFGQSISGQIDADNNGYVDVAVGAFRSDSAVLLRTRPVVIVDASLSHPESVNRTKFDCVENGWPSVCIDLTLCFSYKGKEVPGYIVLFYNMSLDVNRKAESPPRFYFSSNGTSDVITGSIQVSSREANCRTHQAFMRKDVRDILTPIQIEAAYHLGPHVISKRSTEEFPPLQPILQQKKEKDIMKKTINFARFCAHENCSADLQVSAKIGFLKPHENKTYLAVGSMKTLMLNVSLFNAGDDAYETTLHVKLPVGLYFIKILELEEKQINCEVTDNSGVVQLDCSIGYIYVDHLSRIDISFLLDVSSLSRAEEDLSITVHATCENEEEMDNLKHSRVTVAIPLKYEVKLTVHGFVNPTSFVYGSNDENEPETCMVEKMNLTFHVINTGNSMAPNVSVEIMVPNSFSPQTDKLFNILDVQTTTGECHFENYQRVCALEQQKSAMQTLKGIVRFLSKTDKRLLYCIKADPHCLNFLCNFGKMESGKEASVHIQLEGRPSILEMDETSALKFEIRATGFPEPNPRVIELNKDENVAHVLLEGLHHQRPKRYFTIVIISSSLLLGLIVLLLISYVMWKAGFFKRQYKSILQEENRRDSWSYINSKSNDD
Assay [8] in a line: superoxide lowering in aged yeast cells, pilot screen, validation compound set (AID 2706;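 active = superoxide response below 65% of plate, a cut near 3 SD across the whole screen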;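 also: yeast exposed to compound for one week at 30 degrees C before staining; 100% = mean of all compound wells on the same plate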). Conditions: S. cerevisiae aging, superoxide DHE fluorescence; at 10 µM; stronger effect = lower value.
Assay [9] addresses Beta-adrenergic receptor kinase 1 (Homo sapiens) (UniProt P25098). Kind of assay: GRK2 binders displacing RNA aptamer, biochemical, validation, human GRK2, bead flow cytometry (AID 488806;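 active = aptamer binding inhibition above 30%, about 3 SD of noise from non-fluorescent compounds; inactive = inhibition at or below 30%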). As to conditions: bead-bound GRK2, FAM-aptamer displacement, at 10 µM, stronger effect = higher value.
Assay [10] deals with Beta-2 adrenergic receptor (Homo sapiens) (UniProt P07550). The assay can be described thus: beta2AR agonists driving receptor internalization, pilot screen, cell-based, FAP fluorogen, flow cytometry, validation set (AID 504459;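 active = percent response above 42, roughly 3 SD of non-fluorescent test compounds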;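 also: agonist-driven loss of surface beta2AR via internalization measured by FAP dye flow cytometry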). Conditions: Am2.2-beta2AR cells, FAP surface receptor flow cytometry; at 10 µM; stronger effect = higher value.
Chain of Beta-2 adrenergic receptor (Homo sapiens) (P07550 whole entry, looked up): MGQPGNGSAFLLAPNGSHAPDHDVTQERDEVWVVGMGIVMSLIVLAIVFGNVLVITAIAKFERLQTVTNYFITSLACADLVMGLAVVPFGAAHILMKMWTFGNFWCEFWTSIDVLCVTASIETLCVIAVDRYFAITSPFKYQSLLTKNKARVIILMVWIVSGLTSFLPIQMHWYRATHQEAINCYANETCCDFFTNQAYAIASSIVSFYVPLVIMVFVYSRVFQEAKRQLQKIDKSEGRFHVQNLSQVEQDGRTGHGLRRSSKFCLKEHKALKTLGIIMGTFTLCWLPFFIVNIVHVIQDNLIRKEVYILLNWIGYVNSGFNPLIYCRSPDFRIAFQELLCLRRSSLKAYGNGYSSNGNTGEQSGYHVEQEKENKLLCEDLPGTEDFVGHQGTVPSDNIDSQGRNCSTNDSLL
In assay [11] the target is AP-2 complex subunit beta (Homo sapiens) (UniProt P63010). The assay can be described thus: inhibitors of arrestin peptide binding to AP2, pilot screen, biochemical, validation set, GST-AP2 beads, flow cytometry (AID 504541).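 Also: AP2 carries R879A mutation and is captured from E. coli lysate; bead-bound FITC arrestin peptide fluorescence measuring arrestin peptide binding to AP2; 0% = DMSO wells and 100% = excess unlabeled arrestin peptide control.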 As to conditions: FITC arrestin peptide, at 10 µM, stronger effect = higher value, AP2 beta2 appendage fragment, R879A mutant.
Chain of AP-2 complex subunit beta (Homo sapiens) (P63010 whole entry, looked up, the tested form may be a part, one chain of several): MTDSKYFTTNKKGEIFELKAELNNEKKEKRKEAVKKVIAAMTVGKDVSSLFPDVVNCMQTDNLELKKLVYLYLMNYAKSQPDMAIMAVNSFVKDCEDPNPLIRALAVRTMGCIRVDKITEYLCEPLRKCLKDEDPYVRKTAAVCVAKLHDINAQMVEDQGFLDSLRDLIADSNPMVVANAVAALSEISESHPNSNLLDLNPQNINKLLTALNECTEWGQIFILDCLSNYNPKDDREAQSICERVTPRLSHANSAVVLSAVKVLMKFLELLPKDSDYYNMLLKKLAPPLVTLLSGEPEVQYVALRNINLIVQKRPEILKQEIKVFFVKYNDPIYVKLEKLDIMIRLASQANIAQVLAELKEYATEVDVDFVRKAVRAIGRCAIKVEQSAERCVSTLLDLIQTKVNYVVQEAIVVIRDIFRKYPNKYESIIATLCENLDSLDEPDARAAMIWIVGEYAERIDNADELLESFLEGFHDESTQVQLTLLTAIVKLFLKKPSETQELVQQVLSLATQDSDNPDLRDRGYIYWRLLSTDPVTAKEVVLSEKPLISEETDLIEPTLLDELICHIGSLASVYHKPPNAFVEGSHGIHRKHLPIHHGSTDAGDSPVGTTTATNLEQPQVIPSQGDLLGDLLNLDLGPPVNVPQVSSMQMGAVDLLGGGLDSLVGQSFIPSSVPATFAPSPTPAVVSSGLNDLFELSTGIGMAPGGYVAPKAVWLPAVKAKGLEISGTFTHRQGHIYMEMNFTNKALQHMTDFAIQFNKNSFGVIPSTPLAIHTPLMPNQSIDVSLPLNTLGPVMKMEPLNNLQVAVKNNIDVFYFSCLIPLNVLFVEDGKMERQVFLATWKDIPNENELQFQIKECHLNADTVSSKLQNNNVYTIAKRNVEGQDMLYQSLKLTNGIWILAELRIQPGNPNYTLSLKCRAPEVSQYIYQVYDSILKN
Assay [12] is described as follows: yeast V-ATPase proton transport modulators, S. cerevisiae, pHLuorin, HTS validation (AID 504600; in the data active = response above about 15%;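 also: plate controls were DMSO for no effect and reference compound for full effect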). As to conditions: S. cerevisiae pHLuorin cytosolic pH, at 10 µM, stronger effect = higher value.
Assay [13] deals with anti-desmoglein-3 scFv antibody binding to human DSG3. Kind of assay: inhibitors of anti-DSG3 scFv binding to DSG3, pilot screen, biochemical, validation compound set, bead-based, flow cytometry (AID 588368;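 active = binding below the plate cutoff, the plate median minus 3 SD, with a reading above zero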;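 also: signal is the median channel fluorescence of bead-bound GFP antibody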). As to conditions: Protein G beads, DSG3-Fc, scFv-GFP binding, at 10 µM, stronger effect = lower value.
Assay [14] is described as follows: inhibitors of fungal efflux pumps CDR1, CDR2, MDR1, pilot screen, validation compound set, multiplex, phenotypic (AID 588506;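 active = efflux inhibition above 0.42, the validation set average plus 4 SD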;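 also: Nile Red retained in cells so higher fluorescence means more efflux inhibition; 0 = negative control wells and 1 = enniatin B 25 µM full block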). As to conditions: S. cerevisiae pump-expressing triplex, Nile Red efflux flow cytometry; at 10 µM; stronger effect = higher value; the pumps come from Candida albicans.
Assay [15] has as its target ATP-binding cassette sub-family B member 6 (Homo sapiens) (UniProt Q9NP58). The assay can be described thus: ABCB6 transporter inhibitors, pilot screen, K562-ABCB6 cells, flow cytometry, validation set (AID 588550;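 active = inhibition above the screen-wide mean plus 3 SD, about 51%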;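 also: 0% = DMSO wells and 100% = benzethonium chloride 70 µM positive control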). As to conditions: K562-ABCB6 porphyrin accumulation, 1 h, at 10 µM, stronger effect = higher value.
A short description of assay [16]: promoters of myeloid differentiation in arrested cells, primary screen, cell-based, GFP/MAC1 double positive, flow cytometry, validation set (AID 588685;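 active = differentiation response of at least 50%, scaled between solvent and reference control, from cells with both markers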;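 also: compound exposure lasts four days before antibody staining and flow analysis; 0% = DMSO wells and 100% = 5 µM fulvestrant positive control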). As to conditions: ER-HoxA9 marrow cells, stronger effect = higher value, normalized: vehicle 0, fulvestrant 100.

Chain of Beta-adrenergic receptor kinase 1 (Homo sapiens) (P25098 whole entry, looked up): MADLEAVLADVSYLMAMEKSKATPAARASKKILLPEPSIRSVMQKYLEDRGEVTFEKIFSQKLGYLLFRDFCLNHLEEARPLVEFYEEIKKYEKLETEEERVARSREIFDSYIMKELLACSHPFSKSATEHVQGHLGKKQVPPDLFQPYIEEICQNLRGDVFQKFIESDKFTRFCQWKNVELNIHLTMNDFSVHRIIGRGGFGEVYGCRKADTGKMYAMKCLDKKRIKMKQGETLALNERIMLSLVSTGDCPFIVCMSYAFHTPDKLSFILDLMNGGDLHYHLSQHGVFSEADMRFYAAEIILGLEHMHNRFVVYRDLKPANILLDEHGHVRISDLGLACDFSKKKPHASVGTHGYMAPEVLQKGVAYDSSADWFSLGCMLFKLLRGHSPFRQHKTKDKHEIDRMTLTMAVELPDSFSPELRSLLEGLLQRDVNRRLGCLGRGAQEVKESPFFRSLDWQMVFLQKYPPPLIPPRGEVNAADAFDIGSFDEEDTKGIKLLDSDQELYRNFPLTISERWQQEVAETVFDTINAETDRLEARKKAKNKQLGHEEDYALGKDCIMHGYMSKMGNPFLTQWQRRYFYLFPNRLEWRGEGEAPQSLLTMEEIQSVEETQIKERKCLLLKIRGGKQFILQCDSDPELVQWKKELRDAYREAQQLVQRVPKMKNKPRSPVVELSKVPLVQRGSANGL
Chain of ATP-binding cassette sub-family B member 6 (Homo sapiens) (Q9NP58 whole entry, looked up): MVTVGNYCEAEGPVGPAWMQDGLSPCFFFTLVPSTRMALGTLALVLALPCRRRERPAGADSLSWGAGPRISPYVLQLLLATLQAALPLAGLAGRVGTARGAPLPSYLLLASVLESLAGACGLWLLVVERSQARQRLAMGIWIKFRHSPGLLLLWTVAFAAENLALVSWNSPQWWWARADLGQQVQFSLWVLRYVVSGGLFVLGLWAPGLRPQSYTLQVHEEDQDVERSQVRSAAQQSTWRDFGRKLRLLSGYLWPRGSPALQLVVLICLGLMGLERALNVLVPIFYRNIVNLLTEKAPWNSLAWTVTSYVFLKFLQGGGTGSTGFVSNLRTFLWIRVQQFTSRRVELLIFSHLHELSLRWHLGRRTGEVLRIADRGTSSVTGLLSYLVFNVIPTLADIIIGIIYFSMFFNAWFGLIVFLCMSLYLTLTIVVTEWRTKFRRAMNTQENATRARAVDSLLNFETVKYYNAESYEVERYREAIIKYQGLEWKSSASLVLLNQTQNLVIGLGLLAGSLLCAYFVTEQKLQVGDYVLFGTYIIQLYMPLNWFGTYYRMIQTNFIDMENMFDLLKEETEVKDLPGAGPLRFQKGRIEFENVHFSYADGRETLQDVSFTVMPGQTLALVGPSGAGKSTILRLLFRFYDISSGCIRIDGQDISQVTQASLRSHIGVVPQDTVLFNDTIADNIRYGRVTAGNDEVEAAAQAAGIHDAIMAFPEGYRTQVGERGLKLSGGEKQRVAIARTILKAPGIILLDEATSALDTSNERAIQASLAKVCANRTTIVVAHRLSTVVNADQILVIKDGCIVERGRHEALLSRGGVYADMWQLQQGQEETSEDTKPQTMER

`O=C(O)c1cccnc1Nc1cccc(C(F)(F)F)c1`: the percent of DMSO control GFP in assay [1] was 95.9% (inactive). Further, the GFP response vs DMSO in assay [2] is 130% (inactive); in assay [4] it was 83.6% (inactive). For the same compound, the percent response of DMSO control in assay [3] was 110% (inactive). Also, the GFP response, % of DMSO in [5] is 93.3% (inactive). The compound further registered a double positive events in [6] of 63.3%. In assay [6], the vesicle binding response was 214% (inactive). Further, the inhibition – broadly, the drop in the measured response relative to a control, in per cent – in assay [7] was 7.43% (inactive); in assay [11], 47.1% (inactive); in assay [15], 15% (inactive). The superoxide response (% of plate) in assay [8] is 98.6% (inactive). The aptamer binding inhibition in assay [9] is 6% (inactive). Further, the response in assay [10] is 6.98% (inactive); in [12], -7.29% (inactive). For the same compound, in [13], the binding (% of control) was 102% (inactive). The efflux inhibition (fraction of control) in assay [14] was 0.48 (active). For the same compound, the differentiation response in assay [16] was 7.37% (inactive).

With `CC1(C)Oc2ccc(C#N)cc2[C@@H](N2CCCC2=O)[C@@H]1O`, in assay [1], the percent of DMSO control GFP is 97.9% (inactive). Also, the results for the GFP response vs DMSO in assay [2] and in assay [4] were 115% (inactive) and 78.7% (inactive), respectively. Moreover, the percent response of DMSO control in assay [3] was 116% (inactive). In addition, the GFP response, % of DMSO in [5] is 99.1% (inactive). This compound also displayed a double positive events in [6] of 63%. In addition, the vesicle binding response in assay [6] is 180% (inactive). For the same compound, the inhibition was 2.58% (inactive) in assay [7], 1.01% (inactive) in assay [11] and 6% (inactive) in assay [15]. The superoxide response (% of plate) in assay [8] was 93% (inactive). In [9], the aptamer binding inhibition was -1% (inactive). For the same compound, the response in assay [10] was -6.3% (inactive); in [12], 0.27% (inactive). For the same compound, in assay [13], the binding (% of control) is 100% (inactive). Moreover, in [14], the efflux inhibition (fraction of control) was -0.09 (inactive). The differentiation response in [16] is 0% (inactive).

As to `CC(=O)NC1C(OCc2ccccc2)OC(COC(C)=O)C(OC(C)=O)C1OC(C)=O` (stereo not given), in [1], the percent of DMSO control GFP is 104% (inactive). The GFP response vs DMSO in assay [2] is 104% (inactive); in assay [4] it was 91.5% (inactive). The percent response of DMSO control in [3] is 106% (inactive). The GFP response, % of DMSO in assay [5] was 96% (inactive). This compound had a double positive events in assay [6] of 65.2%. In addition, in assay [6], the vesicle binding response is 183% (inactive). Further, the inhibition was -44% (inactive) in [7], -2% (inactive) in assay [11] and 2% (inactive) in assay [15]. Also, the superoxide response (% of plate) in assay [8] is 105% (inactive). Moreover, the aptamer binding inhibition in assay [9] is 2% (inactive). Moreover, the response in assay [10] was 1.83% (inactive); in assay [12], -3.81% (inactive). Further, in assay [13], the binding (% of control) was 104% (inactive). The efflux inhibition (fraction of control) in assay [14] is 0.12 (inactive). In assay [16], the differentiation response was -6.03% (inactive).

Regarding `O=C(NCC1CCCO1)c1ccc(OC2CCN(C(=O)C3CC3)CC2)cc1` (stereo not given), the percent of DMSO control GFP in [1] was 98.2% (inactive). Further, the GFP response vs DMSO in [2] was 106% (inactive); in [4] it was 96.6% (inactive). Besides, the percent response of DMSO control in assay [3] is 97.8% (inactive). The GFP response, % of DMSO in [5] was 99.4% (inactive). In assay [6], this compound registered a double positive events of 63.1%. For the same compound, the vesicle binding response in assay [6] is 5260% (inactive). In addition, the inhibition in assay [7] is -22.2% (inactive); in assay [11] it was -5.78% (inactive); in assay [15], 3% (inactive). Also, the superoxide response (% of plate) in [8] was 94% (inactive). For the same compound, the aptamer binding inhibition in assay [9] is 2% (inactive). Moreover, the response was -3.28% (inactive) in [10] and 0.79% (inactive) in [12]. In assay [13], the binding (% of control) is 101% (inactive). In addition, the efflux inhibition (fraction of control) in assay [14] is -0.01 (inactive). Moreover, the differentiation response in [16] was -6.6% (inactive).

For `CCOc1ccc(C(=O)NC(C)C2COc3ccccc3O2)cc1` (stereo not given), the percent of DMSO control GFP in assay [1] was 99.5% (inactive). Also, the GFP response vs DMSO was 104% (inactive) in [2] and 110% (inactive) in [4]. Further, the percent response of DMSO control in [3] is 95.7% (inactive). The GFP response, % of DMSO in [5] was 106% (inactive). The same compound yielded a double positive events in assay [6] of 61.2%. For the same compound, in assay [6], the vesicle binding response is 111% (inactive). Further, the inhibition is 7.4% (inactive) in assay [7], -0.3% (inactive) in assay [11] and 1% (inactive) in assay [15]. In addition, the superoxide response (% of plate) in [8] was 108% (inactive). For the same compound, the aptamer binding inhibition in assay [9] is 6% (inactive). Further, the response is -18% (inactive) in [10] and -8.02% (inactive) in [12]. For the same compound, the binding (% of control) in assay [13] was 106% (inactive). The efflux inhibition (fraction of control) in [14] is -0.17 (inactive). In addition, the differentiation response in [16] is 4.86% (inactive).

The values above are taken from PubChem BioAssay.
